Screens: PubChem, National Center for Advancing Translational Sciences (NCATS)
D1 antagonist: human D1 dopamine receptor antagonism; actives 3.2% (n = 360,000); activity change, negative = inhibition, % at 10 µM; P21728; AID 504652; HEK293 TREx D1 cells, calcium flux, dopamine EC80; active compounds read low; in the data active = activity change below about -30%
Target sequence (P21728 whole entry, looked up): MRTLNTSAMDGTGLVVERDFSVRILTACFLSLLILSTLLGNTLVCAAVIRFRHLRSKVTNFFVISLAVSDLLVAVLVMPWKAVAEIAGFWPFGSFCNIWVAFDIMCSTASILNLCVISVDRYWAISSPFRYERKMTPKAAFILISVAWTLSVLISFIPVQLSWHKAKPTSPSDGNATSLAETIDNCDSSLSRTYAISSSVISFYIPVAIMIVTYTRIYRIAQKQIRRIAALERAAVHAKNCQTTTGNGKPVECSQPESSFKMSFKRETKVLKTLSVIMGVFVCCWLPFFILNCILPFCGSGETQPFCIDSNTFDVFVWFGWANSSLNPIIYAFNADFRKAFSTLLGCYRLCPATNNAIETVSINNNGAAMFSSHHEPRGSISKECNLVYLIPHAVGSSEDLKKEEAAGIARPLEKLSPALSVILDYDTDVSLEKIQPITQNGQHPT
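After overnight tetracycline induction at 30 C, force-coupled D1 HEK293 cells took up a no-wash calcium dye at room temperature. Compounds were added and monitored 180 s, and the response to EC80 dopamine was then recorded.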
TRHR ag: activates the human TRH receptor. P34981. TRHR cells, calcium flux fluo-8, FDSS agonist mode. activation, % at 2 µM. actives 0.18% (n = 360,000)
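TRHR-expressing cells loaded with fluo-8 calcium dye; 23 nL library compound pin-transferred, kinetic FDSS fluorescence (Ex 480/Em 530) recorded about 180 s for agonist-induced calcium release, before a 10 nM TRH EC20 addition for potentiator mode.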
TRHR enhancer: TRH receptor (human) allosteric enhancement | actives 0.66% (n = 360,000) | enhancement, % at 2 µM | TRHR cells, fluo-8 calcium fluorescence, EC20 TRH enhancement | P34981; in the data active = enhancement above about 30%
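Enhancer read-out: after compound pinning and an initial kinetic agonist-mode read, an EC20 of TRH (10 nM final) was injected and fluo-8 calcium signal (Ex 480/Em 530) followed at 1 s/cycle for 100 cycles in TRHR-expressing cells.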
D1 PAM: enhances dopamine response at the human D1 receptor | P21728 | HEK293 TREx D1 cells, calcium flux, dopamine EC20 potentiation | actives 0.036% (n = 360,000) | potentiation, % at 10 µM; in the data active = potentiation above about 30%
Glioma ERSR ind: inducers of ER stress response in human glioma cells | U87-MG GRP78 promoter luciferase reporter, 16 h | Potency, µM, hits mostly activators | actives 0.02% (n = 420,000) | AID 602332; active = well fitted activation curve with a large enough effect; also: series mostly up to about 76 µM; nearly all actives have a fitted effect of over 35% in size
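ERSR induction read as luciferase luminescence (Bright-Glo, 10 min at room temperature) in stably transfected human U87-MG glioma cells exposed to compounds for 16 h, using GRP78 as sensor.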
D1 agonist: agonists of human D1 dopamine receptor; HEK293 T-REx D1 cells, calcium flux, agonist mode; P21728; actives 1% (n = 360,000); AID 504660; activation, % at 2 µM
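Tetracycline-induced HEK293 TREx D1 cells, force-coupled to calcium signalling, were dye-loaded with a no-wash calcium kit. Compound was pin-added after a 10 s baseline. Fluorescence was read kinetically at 1 cycle/s for 180 s, with calcium rises flagged as agonism.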
A number is an active result; – = inactive; ? = inconclusive; · = no result given; ! = not confirmed by another sample. An excerpt weighted towards active compounds, which were near 4% of everything screened. Rule as the data show it, unless noted: active = activation above about 30%; inactive = the rest.

SMILES | D1 antagonist | TRHR ag | TRHR enhancer | D1 PAM | Glioma ERSR ind | D1 agonist
CCOC(=O)c1sc(Nc2nc3ccc(OC)cc3s2)cc1C | -35.7 | – | – | – | – | –
COc1ccc(CCNC(=O)c2nn(C)c3c2CS(=O)(=O)c2ccccc2-3)c(OC)c1 | – | – | – | – | – | –
Cc1ccc(C(=O)C(C)[n+]2cccc(C(N)=O)c2)cc1 (configuration not stated) | – | – | – | – | – | –
COc1ccc(Cl)cc1NC(=O)NC(C)c1ccncc1 (configuration not stated) | – | – | – | – | – | –
O=C(COc1cc(Cl)c(Cl)cc1Cl)Nc1ccncc1 | -30.0 | – | – | – | – | –
COc1ccc(S(=O)(=O)Nc2ccc3ccccc3c2)cc1C | – | – | – | – | – | –
Cc1ccc(N=Nc2[nH]c3ccccc3c2O)cc1 | – | – | – | – | – | 52
CCOc1ccc(CCNC(=O)C(C)N2C(=O)CC(C)(C)Sc3ccccc32)cc1 (configuration not stated) | – | – | – | – | – | 38.4
CCN(C(=O)COC(=O)CNS(=O)(=O)c1ccc2ccccc2c1)C1CCCCC1 | – | – | – | – | – | –
COc1ccccc1N1CCN(C(=O)Nc2ccc(F)c(Cl)c2)CC1 | -56.8 | – | – | – | – | –
CCOC(=O)c1ccc(NC(=O)Cc2noc3ccc(C)cc23)cc1 | – | – | – | – | – | –
COc1ccc(-n2cnc3cc(NS(=O)(=O)c4ccc(C)cc4)ccc32)cc1 | – | – | – | – | · | –
Cc1ccc(NC(=O)CCn2c(=O)c3cccn3c3ccccc32)cc1C | -37! | – | – | – | – | –
CNC(=S)Nc1ccc(Cc2ccncc2)cc1 | – | – | – | – | – | –
CN(C)c1ccc(/C=C2/C(=O)Nc3ccccc32)cc1 | · | · | · | · | – | ·
COc1ccc(C(=O)Nc2ccc(NC(=O)c3ccco3)cc2)cc1 | – | – | 39 | – | – | –
O=C(NCC1COc2ccccc2O1)c1ccc(NC(=O)c2ccco2)cc1 (configuration not stated) | -30 | – | – | – | – | –
COc1ccc2[nH]c3c(=O)n(CCCCC(=O)NCCN4CCCC4)c(=S)[nH]c3c2c1 | – | – | – | – | – | –
S=c1nc(NCc2ccc3c(c2)OCO3)c2ccccc2[nH]1 | – | – | – | – | – | –
CCC(=O)N(CCc1ccccc1)Cc1cc2cccc(C)c2[nH]c1=O | -43 | – | – | – | – | –
COc1cccc(OCc2cc(C(=O)N(C)C3CCOCC3)no2)c1 | -56 | – | – | – | – | –
COc1ccc(C)cc1NC(=O)Nc1ccccc1 | – | – | – | – | – | –
CN1C[C@H](C(=O)N[C@]2(C)O[C@]3(O)[C@H]4CCCN4C(=O)[C@H](Cc4ccccc4)N3C2=O)C[C@H]2c3cccc4[nH]cc(c34)C[C@@H]21 | · | · | · | · | – | ·
Nc1cc(=O)[nH]c2nnc(SCC(=O)Nc3cccc4ccccc34)n12 | -45 | – | – | – | – | –
CC(C)C[C@@H](CN)NC(=O)c1nc[nH]c1C(=O)N[C@@H](C)C(=O)CNC[C@H](C)NC(=O)c1nc[nH]c1C(=O)N[C@@H](Cc1ccccc1)C(=O)O | · | · | · | · | – | ·
SMILES | D1 antagonist | TRHR ag | TRHR enhancer | D1 PAM | Glioma ERSR ind | D1 agonist
N#C/C(=C\c1ccc([N+](=O)[O-])o1)c1nc2ccccc2[nH]1 | – | – | – | – | – | 40.9
CCOc1ccc2c(c1)C(=NNC(=O)c1ccncc1)c1cc(OCC)ccc1-2 | – | – | 35 | – | – | –
COc1ccccc1CC(=O)N(Cc1ccccc1)c1cccc(C)c1 | -30.6 | – | – | – | – | –
Cc1ccccc1NC(=S)N(CCN1CCCCCC1)Cc1cccs1 | – | – | – | – | – | –
CCOC(=O)c1c(C)[nH]c(C)c1C(=O)COC(=O)c1ccc(S(=O)(=O)N(CC)CC)cc1 | – | – | – | – | – | –
COCCn1c(Br)nc2c1c(=O)n(C)c(=O)n2C | – | – | – | – | – | –
O=C1c2ccc([N+](=O)[O-])cc2C(=O)N1c1ccc(Cl)cn1 | – | – | – | – | – | –
O=[N+]([O-])c1cccc(-c2csc(Nc3ccccc3)n2)c1 | -30 | – | – | – | – | –
COC(=O)c1nc(NC(=O)c2ccc(Br)cc2)n[nH]1 | – | – | – | – | – | –
O=C(CSc1nc(-c2ccccc2)c(-c2ccccc2)o1)Nc1nnc(-c2ccccc2)s1 | – | – | 50 | – | – | –
O=[N+]([O-])c1ccc(N2CCCCCC2)c([N+](=O)[O-])c1 | -53 | – | – | – | – | –
CC(C)Cn1c(N2CCN(C(=O)c3cccs3)CC2)nc2ccccc21 | – | – | – | – | – | –
Cc1[nH]c2ccccc2c1SCC(=O)N1CCOCC1 | – | – | – | – | – | –
Cc1oc(-c2cccc(Cl)c2)nc1CS(=O)(=O)CC(=O)NCCN1CCCC1 | – | – | – | – | – | –
COc1ccc(CCC(=O)Nc2cccc(Cl)c2)cc1 | -44.9 | – | – | – | – | –
COC(=O)c1nnn(CC(=O)NC(=O)Nc2cccc(C)c2C)c1C(=O)OC | – | – | – | – | – | 50!
O=S(=O)(c1ccccc1)N1CCN(C(=S)Nc2ccc(F)cc2)CC1 | – | – | – | – | – | –
CN(C)CCNc1ncnc2c1sc1nc(-c3ccccc3)c3c(c12)CCCC3 | -80 | – | – | – | – | –
C=C(C)CSC1=C(C#N)C(c2ccsc2)CC(=O)N1 (configuration not stated) | -39 | – | – | – | – | –
Cc1ccccc1C=O | · | – | – | – | – | –
C/C(=N\Nc1nc(-c2ccc(C)cc2C)cs1)c1cc2ccccc2oc1=O | – | – | – | – | – | –
Cc1cc(S(=O)(=O)N2CCCC(N(C)CCc3ccccn3)C2)c(C)cc1Cl (configuration not stated) | -54 | – | – | – | – | –
Cc1cc(C)cc(-n2c(C)cc(/C=N/NC(=O)CSc3ncccn3)c2C)c1 | – | – | – | – | ? | 44
CCOc1ccccc1CNC(=O)CCn1ccc2cc(S(=O)(=O)N3CCCCC3)ccc21 | – | – | – | – | – | 48.1!
CCOC(=O)c1c(C)sc(-c2c(-c3cc(C)ccc3C)[nH]c3c2c(=O)n(C)c(=O)n3C)c1O | – | – | – | – | – | 277
COc1ccc(Cc2nc3ccc(C(=O)NC4CCOC4)cc3o2)cc1OC (configuration not stated) | · | · | · | · | – | ·
COc1cc(NC(=O)COc2cccc(OC)c2)cc(OC)c1 | – | – | – | – | – | –
O=C(CCC1CCCCC1)Nc1ncn[nH]1 | – | – | – | – | – | –
